# From PubChem BioAssay AID1159580 (chemical genetic matrix, 2015)
# The campaign covered roughly 5,500 compounds. About 2,000 (36%) were called active. Not shown: some 18% with an inconclusive outcome. Some of the results follow. A number with no mark means an inactive call. Cut-off read from the data, not from the text of the source: active = normalized growth mostly below about 0.91 (no sharp cut-off); inconclusive = no clear call, values can overlap the other calls; inactive = mostly above about 0.92.
# Assay: chemical genetic growth profiling, strain panel (AID 1159580);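 note: tested at 20 µM; growth read once vehicle control cultures reached saturation at 30 °C; 1 = growth at the plate median or of vehicle wells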
# Details: S. cerevisiae deletion strains, growth OD
# [1] = locus YAR019C, strain CDC15, stronger effect = lower value
# [2] = locus YBL105C, strain PKC1, stronger effect = lower value
# [3] = locus YBR135W, strain CKS1, stronger effect = lower value
# [4] = locus YBR136W, strain MEC1, stronger effect = lower value
# [5] = locus YBR160W, strain CDC28, stronger effect = lower value
# [6] = locus YDL017W, strain CDC7, stronger effect = lower value
# [7] = locus YDL028C, strain MPS1, stronger effect = lower value
# [8] = locus YDL101C, strain DUN1, stronger effect = lower value
# [9] = locus YDL108W, strain KIN28, stronger effect = lower value
# [10] = locus YDL132W, strain cdc53, stronger effect = lower value
# [11] = locus YDL214C, strain PRR2, stronger effect = lower value
# [12] = locus YDR052C, strain DBF4, stronger effect = lower value
# [13] = locus YDR054C, strain cdc34, stronger effect = lower value
# [14] = locus YDR226W, strain ADK1, stronger effect = lower value
# [15] = locus YDR477W, strain SNF1, stronger effect = lower value
# [16] = locus YER123W, strain YCK3, stronger effect = lower value
# [17] = locus YER133W, strain GLC7, stronger effect = lower value
# [18] = locus YFL009W, strain cdc4, stronger effect = lower value
# [19] = locus YFL029C, strain CAK1, stronger effect = lower value
# [20] = locus YFR003C, strain YPI1, stronger effect = lower value
# [21] = locus YFR019W, strain FAB1, stronger effect = lower value
# [22] = locus YFR028C, strain CDC14, stronger effect = lower value
# [23] = locus YGR040W, strain KSS1, stronger effect = lower value
# [24] = locus YGR052W, strain FMP48, stronger effect = lower value
# [25] = locus YGR092W, strain DBF2, stronger effect = lower value
# [26] = locus YHR030C, strain SLT2, stronger effect = lower value
# [27] = locus YHR079C, strain IRE1, stronger effect = lower value
# [28] = locus YHR082C, strain KSP1, stronger effect = lower value
# [29] = locus YHR205W, strain SCH9, stronger effect = lower value
# [30] = locus YIL147C, strain SLN1, stronger effect = lower value
# [31] = locus YJL095W, strain BCK1, stronger effect = lower value
# [32] = locus YJL157C, strain FAR1, stronger effect = lower value
# [33] = locus YJR016C, strain ILV3, stronger effect = lower value
# [34] = locus YJR066W, strain TOR1 (second series), stronger effect = lower value
# [35] = locus YJR066W, strain TOR1, stronger effect = lower value
# [36] = locus YKL048C, strain ELM1, stronger effect = lower value
# [37] = locus YKL067W, strain YNK1, stronger effect = lower value
# [38] = locus YKL101W, strain HSL1, stronger effect = lower value
# [39] = locus YKL193C, strain SDS22, stronger effect = lower value
# [40] = locus YKL203C, strain TOR2, stronger effect = lower value
# [41] = locus YLR113W, strain HOG1, stronger effect = lower value
# [42] = locus YLR133W, strain CKI1, stronger effect = lower value
# [43] = locus YLR403W, strain SFP1, stronger effect = lower value
# [44] = locus YML070W, strain DAK1, stronger effect = lower value
# [45] = locus YMR001C, strain CDC5, stronger effect = lower value
# [46] = locus YMR205C, strain PFK2 (second series), stronger effect = lower value
# [47] = locus YMR277W, strain FCP1, stronger effect = lower value
# [48] = locus YNL006W, strain LST8, stronger effect = lower value
# [49] = locus YNL020C, strain ARK1, stronger effect = lower value
# [50] = locus YNL161W, strain CBK1, stronger effect = lower value
# [51] = locus YNL183C, strain NPR1, stronger effect = lower value
# [52] = locus YNL207W, strain RIO2, stronger effect = lower value
# [53] = locus YNL222W, strain SSU72, stronger effect = lower value
# [54] = locus YNL307C, strain MCK1 (second series), stronger effect = lower value
# [55] = locus YOL078W, strain AVO1, stronger effect = lower value
# [56] = locus YOL136C, strain PFK27, stronger effect = lower value
# [57] = locus YOR061W, strain CKA2, stronger effect = lower value
# [58] = locus YOR119C, strain RIO1, stronger effect = lower value
# [59] = locus YOR231W, strain MKK1, stronger effect = lower value
# [60] = locus YOR329C, strain SCD5, stronger effect = lower value
# [61] = locus YPL031C, strain PHO85, stronger effect = lower value
# [62] = locus YPL153C, strain RAD53, stronger effect = lower value
# [63] = locus YPL204W, strain HRR25, stronger effect = lower value
# [64] = locus YPL209C, strain IPL1, stronger effect = lower value
# [65] = locus YPL256C, strain CLN2, stronger effect = lower value
# [66] = locus YPR025C, strain CCL1, stronger effect = lower value
# [67] = locus YPR106W, strain ISR1, stronger effect = lower value
# [68] = locus YPR111W, strain DBF20, stronger effect = lower value
# [69] = strain NNK1, stronger effect = lower value
# [70] = strain TSCII, stronger effect = lower value
# [71] = locus YJL128C, strain PBS2, stronger effect = lower value
compound,measurement,setting,value
Oc1c(Br)cc(Br)cc1/C=N\n1cnnc1,normalized growth,[1],0.938
same,normalized growth,[2],0.942
same,normalized growth,[3],0.943
same,normalized growth,[4],0.943
same,normalized growth,[5],0.958
same,normalized growth,[6],0.943
same,normalized growth,[7],0.941
same,normalized growth,[8],0.915
same,normalized growth,[9],0.945
same,normalized growth,[10],0.947
same,normalized growth,[11],0.588 (active)
same,normalized growth,[12],0.947
same,normalized growth,[13],0.933
same,normalized growth,[14],0.947
same,normalized growth,[15],0.308 (active)
same,normalized growth,[16],0.452 (active)
same,normalized growth,[17],0.483 (active)
same,normalized growth,[18],0.954
same,normalized growth,[19],0.949
same,normalized growth,[20],0.945
same,normalized growth,[21],0.791
same,normalized growth,[22],0.958
same,normalized growth,[23],0.391 (active)
same,normalized growth,[24],0.323 (active)
same,normalized growth,[25],0.116 (active)
same,normalized growth,[26],0.307 (active)
same,normalized growth,[27],0.246 (active)
same,normalized growth,[28],0.32 (active)
same,normalized growth,[29],0.0783 (active)
same,normalized growth,[30],0.907
same,normalized growth,[31],0.26 (active)
same,normalized growth,[32],0.412 (active)
same,normalized growth,[33],0.951
same,normalized growth,[34],0.728
same,normalized growth,[35],0.287 (active)
same,normalized growth,[36],0.289 (active)
same,normalized growth,[37],0.503 (active)
same,normalized growth,[38],0.225 (active)
same,normalized growth,[39],0.943
same,normalized growth,[40],0.244 (active)
same,normalized growth,[41],0.369 (active)
same,normalized growth,[42],0.305 (active)
same,normalized growth,[43],0.122 (active)
same,normalized growth,[44],0.606 (active)
same,normalized growth,[45],0.903
same,normalized growth,[46],0.355 (active)
same,normalized growth,[47],0.931
same,normalized growth,[48],0.927
same,normalized growth,[49],0.259 (active)
same,normalized growth,[50],0.944
same,normalized growth,[51],0.354 (active)
same,normalized growth,[52],0.942
same,normalized growth,[53],0.944
same,normalized growth,[54],0.138 (active)
same,normalized growth,[55],0.926
same,normalized growth,[56],0.517 (active)
same,normalized growth,[57],0.15 (active)
same,normalized growth,[58],0.237 (active)
same,normalized growth,[59],0.316 (active)
same,normalized growth,[60],0.934
same,normalized growth,[61],0.303 (active)
same,normalized growth,[62],0.416 (active)
same,normalized growth,[63],0.348 (active)
same,normalized growth,[64],0.95
same,normalized growth,[65],0.462 (active)
same,normalized growth,[66],0.946
same,normalized growth,[67],0.918
same,normalized growth,[68],0.918
same,normalized growth,[69],0.289 (active)
same,normalized growth,[70],0.938
Oc1c(Br)cc(Br)cc1C=Nc1ccc(Sc2ccccc2)nc1Sc1ccccc1,normalized growth,[1],0.92
same,normalized growth,[2],0.945
same,normalized growth,[3],0.926
same,normalized growth,[4],0.945
same,normalized growth,[5],0.936
same,normalized growth,[6],0.948
same,normalized growth,[7],0.917
same,normalized growth,[8],0.969
same,normalized growth,[9],0.926
same,normalized growth,[10],0.931
same,normalized growth,[11],0.331 (active)
same,normalized growth,[12],0.955
same,normalized growth,[13],0.927
same,normalized growth,[14],0.932
same,normalized growth,[15],0.311 (active)
same,normalized growth,[16],0.364 (active)
same,normalized growth,[17],0.285 (active)
same,normalized growth,[18],0.927
same,normalized growth,[19],0.937
same,normalized growth,[20],0.94
same,normalized growth,[22],0.924
same,normalized growth,[23],0.351 (active)
same,normalized growth,[24],0.196 (active)
same,normalized growth,[25],0.155 (active)
same,normalized growth,[26],0.103 (active)
same,normalized growth,[27],0.151 (active)
same,normalized growth,[28],0.155 (active)
same,normalized growth,[29],0.0625 (active)
same,normalized growth,[30],0.931
same,normalized growth,[31],0.14 (active)
same,normalized growth,[71],0.904
same,normalized growth,[32],0.208 (active)
same,normalized growth,[33],0.953
same,normalized growth,[34],0.591 (active)
same,normalized growth,[35],0.162 (active)
same,normalized growth,[36],0.483 (active)
same,normalized growth,[37],0.24 (active)
same,normalized growth,[38],0.353 (active)
same,normalized growth,[39],0.93
same,normalized growth,[40],0.388 (active)
same,normalized growth,[41],0.383 (active)
same,normalized growth,[42],0.226 (active)
same,normalized growth,[43],0.134 (active)
same,normalized growth,[44],0.406 (active)
same,normalized growth,[45],0.922
same,normalized growth,[46],0.248 (active)
same,normalized growth,[47],0.904
same,normalized growth,[48],0.941
same,normalized growth,[49],0.174 (active)
same,normalized growth,[50],0.945
same,normalized growth,[51],0.236 (active)
same,normalized growth,[52],0.953
same,normalized growth,[53],0.915
same,normalized growth,[54],0.222 (active)
same,normalized growth,[55],0.928
same,normalized growth,[56],0.43 (active)
same,normalized growth,[57],0.142 (active)
same,normalized growth,[58],0.313 (active)
same,normalized growth,[59],0.196 (active)
same,normalized growth,[60],0.951
same,normalized growth,[61],0.29 (active)
same,normalized growth,[62],0.249 (active)
same,normalized growth,[63],0.311 (active)
same,normalized growth,[64],0.949
same,normalized growth,[65],0.314 (active)
same,normalized growth,[66],0.935
same,normalized growth,[67],0.945
same,normalized growth,[68],0.915
same,normalized growth,[69],0.945
same,normalized growth,[70],0.928
Oc1c(Cl)cc(Cl)cc1C=Nc1ccc(Sc2ccccc2)nc1Sc1ccccc1,normalized growth,[1],0.938
same,normalized growth,[2],0.958
same,normalized growth,[3],0.954
same,normalized growth,[4],0.954
same,normalized growth,[5],0.954
same,normalized growth,[6],0.956
same,normalized growth,[7],0.922
same,normalized growth,[8],0.97
same,normalized growth,[9],0.945
same,normalized growth,[10],0.95
same,normalized growth,[11],0.675 (active)
same,normalized growth,[12],0.968
same,normalized growth,[13],0.95
same,normalized growth,[14],0.956
same,normalized growth,[15],0.6 (active)
same,normalized growth,[16],0.7
same,normalized growth,[17],0.635 (active)
same,normalized growth,[18],0.945
same,normalized growth,[19],0.943
same,normalized growth,[20],0.955
same,normalized growth,[21],0.916
same,normalized growth,[22],0.942
same,normalized growth,[23],0.684 (active)
same,normalized growth,[24],0.616
same,normalized growth,[25],0.217 (active)
same,normalized growth,[26],0.322 (active)
same,normalized growth,[27],0.472 (active)
same,normalized growth,[28],0.599 (active)
same,normalized growth,[29],0.462 (active)
same,normalized growth,[30],0.939
same,normalized growth,[31],0.414 (active)
same,normalized growth,[71],0.913
same,normalized growth,[32],0.56 (active)
same,normalized growth,[33],0.961
same,normalized growth,[34],0.771
same,normalized growth,[35],0.482 (active)
same,normalized growth,[36],0.734 (active)
same,normalized growth,[37],0.584 (active)
same,normalized growth,[38],0.674 (active)
same,normalized growth,[39],0.945
same,normalized growth,[40],0.748
same,normalized growth,[41],0.667 (active)
same,normalized growth,[42],0.585 (active)
same,normalized growth,[43],0.49 (active)
same,normalized growth,[44],0.727
same,normalized growth,[45],0.943
same,normalized growth,[46],0.59 (active)
same,normalized growth,[47],0.929
same,normalized growth,[48],0.942
same,normalized growth,[49],0.566 (active)
same,normalized growth,[50],0.957
same,normalized growth,[51],0.606
same,normalized growth,[52],0.962
same,normalized growth,[53],0.938
same,normalized growth,[54],0.517 (active)
same,normalized growth,[55],0.955
same,normalized growth,[56],0.693
same,normalized growth,[57],0.392 (active)
same,normalized growth,[58],0.652 (active)
same,normalized growth,[59],0.509 (active)
same,normalized growth,[60],0.948
same,normalized growth,[61],0.598 (active)
same,normalized growth,[62],0.535 (active)
same,normalized growth,[63],0.577 (active)
same,normalized growth,[64],0.951
same,normalized growth,[65],0.619 (active)
same,normalized growth,[66],0.95
same,normalized growth,[67],0.956
same,normalized growth,[68],0.941
same,normalized growth,[69],0.965
same,normalized growth,[70],0.95
